From the antibiotic and cytotoxicity screens of Wong et al. (2023)
The whole screen tested about 39,000 compounds, of which about 3,300 (8.5%) were called active. Many of the other results were omitted from the sample, so actives are more common in it than they were.

What follows are compounds tested on HepG2 (assay: cytotoxicity call (relative viability < 0.9)). Settings: 10 µM.

Row | Compound | cytotoxicity call
1 | C[C@@H]1CCCCO[C@H](CN(C)C(=O)Nc2ccc(F)cc2)[C@H](C)CN([C@@H](C)CO)C(=O)c2cc(NC(=O)C3CCCCC3)ccc2O1 | inactive
2 | C[C@@H]1CN([C@H](C)CO)S(=O)(=O)c2ccc(C#Cc3ccncc3)cc2O[C@@H]1CN(C)C(=O)c1ccncc1 | active
3 | CC(=O)NCCCC[C@@H]1NC(=O)[C@@H]2C[C@H](C(=O)NCCCCN(C)C)[C@H](c3cccc(OCCO)c3)N2C1=O | inactive
4 | CC(C)(C)[S@](=O)N1Cc2cc(C(=O)N3CCc4ccccc4C3)nc(-c3cccc(-c4cncnc4)c3)c2[C@@H]1CCO | inactive
5 | COc1ccccc1C#Cc1cnc2c(c1)C(=O)N([C@@H](C)CO)C[C@H](C)[C@H](CN(C)S(=O)(=O)c1cn(C)cn1)O2 | inactive
6 | Cc1ccc(S(=O)(=O)N(C)C[C@H]2Oc3ncc(-c4ccncc4)cc3C(=O)N([C@@H](C)CO)C[C@@H]2C)cc1 | inactive
7 | C[C@H]1CN([C@@H](C)CO)C(=O)c2cc(NS(=O)(=O)c3cccs3)ccc2O[C@@H]1CN(C)Cc1ccc(Oc2ccccc2)cc1 | inactive
8 | CC(C)CC#Cc1ccc2c(c1)O[C@@H](CN(C)S(=O)(=O)c1ccc(F)cc1)[C@@H](C)CN([C@H](C)CO)S2(=O)=O | inactive
9 | COc1cc(NS(C)(=O)=O)ccc1Nc1c2ccccc2nc2ccccc12 | active
10 | CSc1ncc(C(=O)NN)n1C | inactive
11 | NC1CCC(N[C@@H]2C[C@H]2c2ccccc2)CC1 (some centres undefined) | inactive
12 | C[C@@H]1CN([C@H](C)CO)C(=O)Cc2cc(NS(C)(=O)=O)ccc2O[C@@H]1CN(C)S(=O)(=O)c1cn(C)cn1 | inactive
13 | C[C@@H]1CCCCO[C@H](CN(C)S(=O)(=O)c2ccc(F)cc2)[C@@H](C)CN([C@H](C)CO)C(=O)c2cc(NC(=O)c3ccccc3)ccc2O1 | inactive
14 | C=CC[C@H](CC(=O)N[C@@H](CO)Cc1ccccc1)C(=O)N[C@@H](COC(=O)[C@@H](CC=C)Cc1ccc(F)cc1)Cc1c[nH]c2ccccc12 | inactive
15 | C[C@@H]1CN([C@@H](C)CO)S(=O)(=O)c2ccc(C#Cc3ccccc3)cc2O[C@H]1CN(C)S(C)(=O)=O | inactive
16 | COc1ccc(NC(=O)Nc2ccc3c(c2)C(=O)N([C@@H](C)CO)C[C@H](C)[C@@H](CN(C)Cc2ccc(C(F)(F)F)cc2)OCCCC[C@@H](C)O3)cc1 | active
17 | C[C@H]1CCCCO[C@H](CN(C)C(=O)Nc2cccc3ccccc23)[C@@H](C)CN([C@@H](C)CO)C(=O)c2cc(NC(=O)c3ccncc3)ccc2O1 | inactive
18 | C[C@@H]1CCCCO[C@H](CN(C)C(=O)Nc2ccc(C(F)(F)F)cc2)[C@H](C)CN([C@@H](C)CO)C(=O)c2cc(NS(=O)(=O)c3ccccc3)ccc2O1 | active
19 | C[C@@H]1CN([C@H](C)CO)C(=O)c2cc(NC(=O)Nc3ccccc3)ccc2O[C@@H](C)CCCCO[C@@H]1CN(C)C(=O)C1CCCCC1 | inactive
20 | C[C@H](CO)N1C[C@H](C)[C@@H](CN(C)CC2CCCCC2)Oc2ccc(NC(=O)Nc3cccc4ccccc34)cc2CC1=O | inactive
21 | C[C@H](CO)N1C[C@H](C)[C@H](CN(C)S(=O)(=O)c2ccc(F)cc2)Oc2ccc(NC(=O)Nc3ccc(C(F)(F)F)cc3)cc2C1=O | inactive
